Measurements published in PubChem BioAssay (EPA / NIEHS).
Values joined by “and” are separate entries in the source; they are usually repeats but may differ in a detail not shown here. Identical values can stand only once. A structure can be active in one record and inactive in another. Active and inactive are the calls of the source. Rule for the calls: active = hit-call score of the fitted dose curve at least 0.9, where 1 is the maximum; inactive = score below 0.9.

How the values were obtained:
[1] = ATG_PXRE_CIS: Attagene CIS-FACTORIAL HepG2 Assay for human Pregnane X Receptor Element (PXRE) (AID 2282957); details: HepG2 Attagene CIS-FACTORIAL PXRE reporter, mRNA; actives raise or lower the signal
Procedure, shortened: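 Reporter transcripts under endogenous PXR-responsive cis-regulation quantified from total RNA of transfected HepG2 cells 24 h post-dosing, via RT-PCR with fluorescent primer extension and capillary electrophoresis. Gain or loss of signal fitted against DMSO baseline.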

[2] = ATG_PPRE_CIS: Attagene CIS-FACTORIAL HepG2 Assay for human Peroxisome Proliferator-activated Response Element (PPRE) (AID 2282958); details: HepG2 PPRE cis-element reporter, Attagene transcription factor profiling; actives raise or lower the signal
Procedure, shortened: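 HepG2 cells are transiently transfected with multiplexed cis-promoter reporter units to report endogenous PPAR activity. After 24 h dosing, reporter mRNA is read by RT-PCR and capillary electrophoresis. Fitting is bidirectional against DMSO.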

[3] = ATG_RORE_CIS: Attagene CIS-FACTORIAL HepG2 Assay for human RAR-related Orphan Receptor Element (RORE) (AID 2282959); details: HepG2 Attagene cis-factorial RORE reporter, mRNA; actives raise or lower the signal
Procedure, shortened: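 HepG2 cells carrying transiently transfected cis-regulated reporter units; RORE-driven reporter mRNA quantified 24 h post-dosing by RT-PCR, 6-FAM primer extension, HpaI digestion and capillary electrophoresis. Bidirectional fit versus DMSO.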

[4] = ATG_Sox_CIS: Attagene CIS-FACTORIAL HepG2 Assay for human SRY-box transcription factor (SOX) (AID 2282960); details: HepG2 Attagene cis-factorial SOX reporter, mRNA; actives raise or lower the signal
Procedure, shortened: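 HepG2 cells transiently transfected with multiple cis-regulated reporter units, then dosed for 24 h. Reporter mRNA quantified by RT-PCR, fluorescent labelling, HpaI digestion and capillary electrophoresis; bidirectional fit versus DMSO.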

[5] = biological target: Transcription factor Sp1 (Homo sapiens) (UniProt P08047); assay: ATG_Sp1_CIS: Attagene CIS-FACTORIAL HepG2 Assay for human Specificity Protein 1 (Sp1) (AID 2282961); details: HepG2 Sp1 cis-reporter transcription, actives raise or lower the signal
Transcription factor Sp1 (Homo sapiens), sequence (P08047 whole entry, looked up): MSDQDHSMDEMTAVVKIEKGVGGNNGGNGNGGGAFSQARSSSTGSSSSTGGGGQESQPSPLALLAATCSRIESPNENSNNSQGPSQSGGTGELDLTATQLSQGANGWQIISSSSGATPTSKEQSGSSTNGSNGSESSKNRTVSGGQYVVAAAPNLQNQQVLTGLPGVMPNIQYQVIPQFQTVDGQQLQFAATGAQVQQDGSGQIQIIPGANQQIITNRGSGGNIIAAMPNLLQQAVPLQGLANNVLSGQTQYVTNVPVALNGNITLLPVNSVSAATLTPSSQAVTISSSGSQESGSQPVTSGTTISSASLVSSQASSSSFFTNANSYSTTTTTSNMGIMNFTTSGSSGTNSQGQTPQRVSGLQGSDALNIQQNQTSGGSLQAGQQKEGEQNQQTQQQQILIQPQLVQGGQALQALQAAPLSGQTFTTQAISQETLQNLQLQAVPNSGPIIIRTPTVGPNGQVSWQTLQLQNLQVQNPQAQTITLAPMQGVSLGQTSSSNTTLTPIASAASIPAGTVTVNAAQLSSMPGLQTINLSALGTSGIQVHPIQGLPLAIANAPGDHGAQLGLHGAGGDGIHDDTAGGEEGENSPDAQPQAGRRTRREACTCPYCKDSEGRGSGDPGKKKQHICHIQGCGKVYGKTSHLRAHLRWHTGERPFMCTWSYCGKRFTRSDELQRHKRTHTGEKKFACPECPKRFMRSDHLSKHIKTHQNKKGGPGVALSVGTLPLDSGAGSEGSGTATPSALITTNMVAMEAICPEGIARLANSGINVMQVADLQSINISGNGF
Procedure, shortened: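 HepG2 cells transiently transfected with multiplexed cis-regulated reporter constructs, chemical exposure 24 h. Reporter mRNA quantified by RT-PCR with capillary electrophoresis; bidirectional fit relative to DMSO.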

[6] = ATG_TA_CIS: Attagene CIS-FACTORIAL HepG2 Assay for human TA Basal Promoter (AID 2282964); details: HepG2 Attagene CIS-factorial TA basal promoter reporter; actives raise or lower the signal
Procedure, shortened: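 HepG2 cells transiently transfected with multiplexed cis-promoter reporter units, dosed 24 h. Reporter mRNA measured by RT-PCR, 6-FAM labelling, HpaI digestion and capillary electrophoresis; bidirectional fit versus DMSO baseline, serving as background control.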

[7] = ATG_TCF_b_cat_CIS: Attagene CIS-FACTORIAL HepG2 Assay for human T-Cell-Factor with beta-catenin (TCF/b-cat) (AID 2282965); details: HepG2 TCF/beta-catenin cis-reporter transcription, actives raise or lower the signal
Procedure, shortened: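 HepG2, transient MRTU transfection, cis-element-driven reporters (endogenous TFs). 24 h compound exposure. Readout: reporter mRNA by RT-PCR + 6-FAM primer extension, HpaI digest, capillary electrophoresis. Gain/loss fit vs DMSO baseline.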

[8] = biological target: Signal transducer and activator of transcription 3 (Homo sapiens) (UniProt P40763); assay: ATG_STAT3_CIS: Attagene CIS-FACTORIAL HepG2 Assay for human Signal Transducer and Activator of Transcription 3 (STAT3) (AID 2282963); details: HepG2, Attagene cis-factorial STAT3 reporter transcription; actives raise or lower the signal
Signal transducer and activator of transcription 3 (Homo sapiens), sequence (P40763 whole entry, looked up, the tested form may be a part): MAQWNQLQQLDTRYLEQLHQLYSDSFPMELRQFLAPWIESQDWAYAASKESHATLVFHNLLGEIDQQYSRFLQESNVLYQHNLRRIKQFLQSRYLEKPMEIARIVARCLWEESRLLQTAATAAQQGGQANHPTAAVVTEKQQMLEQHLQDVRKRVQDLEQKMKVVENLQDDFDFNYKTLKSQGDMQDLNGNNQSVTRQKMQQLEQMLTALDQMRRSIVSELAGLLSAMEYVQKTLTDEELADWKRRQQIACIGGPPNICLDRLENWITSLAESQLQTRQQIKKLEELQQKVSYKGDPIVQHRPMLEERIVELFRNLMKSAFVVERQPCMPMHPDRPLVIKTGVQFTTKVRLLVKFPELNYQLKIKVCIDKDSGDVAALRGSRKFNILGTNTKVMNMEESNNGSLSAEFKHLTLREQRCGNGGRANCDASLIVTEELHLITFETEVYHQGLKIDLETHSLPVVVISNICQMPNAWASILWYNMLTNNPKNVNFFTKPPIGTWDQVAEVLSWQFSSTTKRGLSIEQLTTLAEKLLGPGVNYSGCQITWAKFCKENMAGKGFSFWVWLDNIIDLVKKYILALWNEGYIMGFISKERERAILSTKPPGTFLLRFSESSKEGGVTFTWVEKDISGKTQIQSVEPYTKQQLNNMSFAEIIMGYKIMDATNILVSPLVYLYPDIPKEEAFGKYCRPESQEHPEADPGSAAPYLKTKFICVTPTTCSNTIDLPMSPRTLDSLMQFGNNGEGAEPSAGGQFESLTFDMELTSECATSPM
Procedure, shortened: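 Readout: fluorescent reporter mRNA fragments resolved by capillary electrophoresis. Setup: HepG2 transfected with MRTUs reporting endogenous transcription-factor activity, dosed 24 h. Gain or loss of signal fitted bidirectionally against DMSO control.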

[9] = ATG_SREBP_CIS: Attagene CIS-FACTORIAL HepG2 Assay for human Sterol Regulatory Element Binding (SREBP) (AID 2282962); details: HepG2 Attagene cis-factorial SREBP reporter, mRNA; actives raise or lower the signal
Procedure, shortened: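 In this cis-format assay, HepG2 liver cells express reporters controlled by promoter elements responsive to native transcription factors. Exposure lasts 24 h; reporter mRNA fluorescence from capillary electrophoresis gives the signal, fitted bidirectionally against DMSO.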

[10] = ATG_TAL_CIS: Attagene CIS-FACTORIAL HepG2 Assay for human TAL Basal Promoter (AID 2282966); details: HepG2 Attagene cis-factorial TAL promoter reporter; actives raise or lower the signal;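 note: background control endpoint measuring basal TAL promoter reporter mRNA not a specific factor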
Procedure, shortened: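 Background-control endpoint: basal TAL promoter reporter transcripts in transiently transfected HepG2, measured 24 h after dosing. Read-out by RT-PCR with fluorescent primer extension and capillary electrophoresis; gain or loss of signal fitted relative to DMSO.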

Measured: AC50

O=C(c1ccccc1)C1CCCCC1
inactive: [2] | [3] | [4] | [5] | [6] | [7]
active: [1] 26.9 µM [middle of 4 runs] | [2] 31.5 µM and 67.1 µM

N#CSCSc1nc2ccccc2s1
inactive: [1] | [2] | [3] | [4] | [5] | [8] | [6] | [7]
active: [1] 3.49 µM | [2] 2.81 µM | [5] 17.8 µM | [7] 1.99 µM

Cc1nn(C)c(Oc2ccccc2)c1C=NOCc1ccc(C(=O)OC(C)(C)C)cc1
active: [1] 1.15 µM | [2] 0.0423 µM | [5] 0.0212 µM
not listed: [9] | [10]
inactive: all other assays above

CCCCC(CC)CN1C(=O)C2C3C=CC(C3)C2C1=O (stereo not given)
active: [1] 3.79 µM | [2] 50 µM | [3] 34 µM
not listed: [8]
inactive: all other assays above

CCCCOC(=O)C(C)Oc1ccc(Oc2ccc(C(F)(F)F)cn2)cc1 (stereo not given)
active: [1] 56.4 µM | [2] 50 µM
not listed: [8] | [9]
inactive: all other assays above

CCCCCOC(=O)COc1cc(N2C(=O)C3=C(CCCC3)C2=O)c(F)cc1Cl
inactive: [3] | [4] | [5] | [6]
active: [1] 10.2 µM | [7] 26.6 µM

CCNc1nc(N)nc(Cl)n1
inactive: [1] | [4] | [5] | [8] | [6] | [7]

C[C@]12C[C@H](O)[C@H]3[C@@H](CCC4=CC(=O)CC[C@@]43C)[C@@H]1CC[C@@H]2C(=O)CO
active: [1] 32.7 µM [middle of 4 runs]
not listed: [8] | [9]
inactive: all other assays above

CCOC(=O)C(C)Oc1ccc(Oc2nc3ccc(Cl)cc3o2)cc1 (stereo not given)
not listed: [3] | [10]
inactive: all other assays above

S=C([S-])NCCNC(=S)[S-].[Mn+2]
inactive: [1] | [3] | [4] | [5] | [6] | [7]

COC(=O)c1ccccc1C(=O)O
not listed: [8] | [9] | [10]
inactive: all other assays above

C#CCOC(=O)[C@@H](C)Oc1ccc(Oc2ncc(Cl)cc2F)cc1
inactive: [3] | [4] | [5] | [6] | [7]
active: [1] 19.1 µM | [2] 18 µM

CC(=O)[C@H]1CC[C@H]2[C@@H]3CCC4=CC(=O)CC[C@]4(C)[C@H]3CC[C@]12C
active: [1] 4.83 µM [middle of 4 runs]
inactive: [2] | [4] | [5] | [6] | [7]

CCCCCCC(C)OC(=O)COc1nc(F)c(Cl)c(N)c1Cl (stereo not given)
not listed: [2] | [8]
inactive: all other assays above

CCOC(=O)[C@H](C)Oc1ccc(Oc2nc3ccc(Cl)cc3o2)cc1
active: [2] 50 µM
not listed: [3] | [8] | [10]
inactive: all other assays above

CCCCOC(=O)[C@@H](C)Oc1ccc(Oc2ccc(C(F)(F)F)cn2)cc1
active: [1] 50 µM
not listed: [8] | [9]
inactive: all other assays above

CCCOC(=O)NCCCN(C)C
inactive: [1] | [3] | [4] | [5] | [6] | [7]

CC1(C)C(C=C(Cl)Cl)C1C(=O)OCc1cccc(Oc2ccccc2)c1 (stereo not given)
inactive: [3] | [4] | [5] | [6] | [7]
active: [1] 7.62 µM

N[C@@H](Cc1cc(I)c(Oc2ccc(O)c(I)c2)c(I)c1)C(=O)O
active: [2] 13 µM and 22.3 µM | [7] 41.6 µM and 24.3 µM
inactive: [2] | [3] | [4] | [5] | [9] | [8] | [6] | [7]

CCCOC(=O)c1ccc(C(=O)OCCC)nc1
active: [2] 23.1 µM
inactive: [1] | [4] | [5] | [6] | [7]

COc1c(Cl)ccc(Cl)c1C(=O)O
not listed: [8] | [9]
inactive: all other assays above

COC(=O)c1ccccc1S(=O)(=O)NC(=O)Nc1nc(OC(F)F)cc(OC(F)F)n1
active: [1] 33.2 µM
not listed: [8] | [9] | [10]
inactive: all other assays above

CCOC(=O)NCCOc1ccc(Oc2ccccc2)cc1
active: [1] 10 µM | [2] 8.06 µM | [3] 13.3 µM
not listed: [8] | [9]
inactive: all other assays above

C[C@]12CC[C@@H]3c4ccc(O)cc4C[C@@H](CCCCCCCCCS(=O)CCCC(F)(F)C(F)(F)F)[C@H]3[C@@H]1CC[C@@H]2O (stereo not given in full)
active: [1] 363 nM [middle of 4 runs]
not listed: [8] | [9] | [10]
inactive: all other assays above

CCCN(CCC)C(=O)SCC
not listed: [2] | [9] | [10]
inactive: all other assays above

Oc1ccc(C(c2ccc(O)cc2)C(Cl)(Cl)Cl)cc1
active: [1] 0.498 µM
not listed: [2] | [10]
inactive: all other assays above

COC(=O)c1ccc(CNS(C)(=O)=O)cc1S(=O)(=O)NC(=O)Nc1nc(OC)cc(OC)n1
not listed: [8] | [9]
inactive: all other assays above

CCOC(=O)c1ccc(O)cc1
inactive: [1] | [3] | [4] | [5] | [6] | [7]
active: [3] 57.3 µM

O=C(O)c1ccccc1
not listed: [2] | [8] | [9]
inactive: all other assays above

COC(=O)c1ccc(I)cc1S(=O)(=O)NC(=O)Nc1nc(C)nc(OC)n1
inactive: [3] | [4] | [5] | [6] | [7]
active: [1] 50 µM

OB(O)O
active: [1] 81.3 µM
not listed: [8] | [9] | [10]
inactive: all other assays above

COC(=O)CSc1cc(N=c2sc(=O)n3n2CCCC3)c(F)cc1Cl
active: [1] 9.92 µM | [2] 10.4 µM
not listed: [8] | [9]
inactive: all other assays above

CCN(Cc1c(F)cccc1Cl)c1c([N+](=O)[O-])cc(C(F)(F)F)cc1[N+](=O)[O-]
active: [1] 1.26 µM
not listed: [9]
inactive: all other assays above

CCCCC(CC)COC(=O)c1ccccc1C(=O)O (stereo not given)
active: [1] 24.6 µM
not listed: [2] | [10]
inactive: all other assays above
